Counter-ions that a name gives are not always drawn.

The subject of the assay is Ruminococcus gnavus DSM 108212. Kind of assay: growth (OD595) fold change vs plate DMSO controls (fold change (ratio)); higher = more growth. Particulars: incubation time: 27 h, anaerobic, 37 °C. An outline of the steps: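 The reported measure is growth: the fold change against the median of DMSO controls on the plate. Absorbance at 595 nm from anaerobic 96-well mGAM cultures grown for 27 h at 37 °C was blank-subtracted, corrected for background with 20 µM compound solutions in water, and converted to OD with a calibration factor of 5. Fold changes above 1.5 appear as NA, and values are the mean of 2 biological replicates.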
As to `CC(=O)S[C@@H]1CC2=CC(=O)CC[C@]2(C)[C@H]2CC[C@@]3(C)[C@@H](CC[C@@]34CCC(=O)O4)[C@H]12` [Spironolactone] (20 µM), the growth came out at 0.833. To `COC(=O)C1=C(C)NC(C)=C(C(=O)OCCN2CCN(C(c3ccccc3)c3ccccc3)CC2)C1c1cccc([N+](=O)[O-])c1` (centres undefined) [Manidipine Dihydrochloride] (20 µM) belongs 0.934; to `CC(=O)NS(=O)(=O)c1ccc(NC(=O)c2ccccc2C(=O)O)cc1` [Phthalylsulfacetamide] (20 µM), 0.929.

`CN(C/C=C/C#CC(C)(C)C)Cc1cccc2ccccc12` [Terbinafine] (20 µM): the growth amounted to 0.896.

As to `Nc1nc2[nH]cnc2c(=S)[nH]1` [Tioguanine] (20 µM), the growth is 0.899. For `CC(=O)OCC(=O)[C@@]12N=C(C)O[C@@H]1C[C@H]1[C@@H]3CCC4=CC(=O)C=C[C@]4(C)[C@H]3[C@@H](O)C[C@@]12C` [Deflazacort] (20 µM), the growth worked out at 0.905. With `CCCCOCCOCCOCc1cc2c(cc1CCC)OCO2` [Piperonyl butoxide] (20 µM) the figure was 1.06; with `O=C(Cn1ccnc1[N+](=O)[O-])NCCO` [Etanidazole] (20 µM), 0.954; with `CCN(CC)CCNC(=O)c1cc(Cl)c(N)cc1OC` [Metoclopramide monohydrochloride] (20 µM), 1.13.

`CCN(CC)CCNC(C(=O)OCCC(C)C)c1ccccc1` (centres undefined) [Camylofine chlorhydrate] (20 µM): the growth amounted to 0.857. In the case of `Cc1cc(C)nc(NS(=O)(=O)c2ccc(N)cc2)n1` [Sulfamethazine sodium salt] (20 µM), the growth stood at 0.999. To `C/C(O)=C(\C#N)C(=O)Nc1ccc(C(F)(F)F)cc1` [Teriflunomide] (20 µM) belongs 0.966; to `NC[C@@H]1O[C@@H](O[C@H]2[C@H](O)[C@@H](O[C@H]3O[C@H](CO)[C@@H](O)[C@H](N)[C@H]3O)[C@H](N)C[C@@H]2N)[C@@H](O)[C@H](O)[C@H]1O` [Kanamycin A sulfate] (20 µM), 1.09; to `CN[C@@H]1[C@H](O)[C@H](NC)[C@H]2O[C@@]3(O)C(=O)C[C@@H](C)O[C@H]3O[C@@H]2[C@H]1O` [Spectinomycin dihydrochloride] (20 µM), 0.692. To `CCOC(=O)c1ccc(C#Cc2ccc3c(c2)C(C)(C)CCS3)nc1` [Tazarotene] (20 µM) belongs 0.972; to `CCCOc1ccc2[nH]c(NC(=O)OC)nc2c1` [Oxibendazol] (20 µM), 0.869; to `CCN(CCCc1ccccc1)CCCc1ccccc1` [Alverine citrate salt] (20 µM), 0.708. To `CO[C@@H]1[C@@H](OC(N)=O)[C@@H](O)[C@H](Oc2ccc3c(O)c(NC(=O)c4ccc(O)c(CC=C(C)C)c4)c(=O)oc3c2C)OC1(C)C` [Novobiocin sodium salt] (20 µM) belongs 0.338; to `CCOC(N)=O` [Urethane] (20 µM), 1.08. On to `CCN1CCN(C(=O)N[C@@H](C(=O)N[C@@H]2C(=O)N3[C@@H]2SC(C)(C)[C@@H]3C(=O)O)c2ccccc2)C(=O)C1=O` [Piperacillin sodium salt] (20 µM), for which the growth stood at 0. Consider `CC1CCc2cc(F)cc3c(=O)c(C(=O)O)cn1c23` (centres undefined) [Flumequine] (20 µM), for which the growth was found to be 0.706. For the molecule `CO/N=C1\CN(c2nc3c(cc2F)c(=O)c(C(=O)O)cn3C2CC2)CC1CN` (centres undefined) [Gemifloxacin mesylate] (20 µM), the growth was 0.376. In the case of `C=CCOc1ccc(CC(=O)O)cc1Cl` [Alclofenac] (20 µM), the growth was 1. Turning to `C[C@]12CC[C@H]3[C@@H](CCC4=CC(=O)CC[C@@]43C)[C@@H]1CC[C@@H]2C(=O)CO` [Deoxycorticosterone] (20 µM), the growth was 1.11. For `CCCC(CCC)C(=O)O[C@H]1C[C@H]2CC[C@@H](C1)[N+]2(C)C` [Anisotropine Methylbromide] (20 µM), the growth was 1.01. As for `Cc1cn(-c2cc(NC(=O)c3ccc(C)c(Nc4nccc(-c5cccnc5)n4)c3)cc(C(F)(F)F)c2)cn1` [Nilotinib] (20 µM), the growth worked out at 1.02.

Consider `OCCN1CCN(CC/C=C2/c3ccccc3Sc3ccc(C(F)(F)F)cc32)CC1` [Flupentixol dihydrochloride cis-(Z)] (20 µM), for which the growth came to 0.925. Take `N#Cc1cc(NC(=O)C(=O)O)c(Cl)c(NC(=O)C(=O)O)c1` [Lodoxamide] (20 µM): the growth was found to be 1.12. For the molecule `O=P(O)(O)C(Cl)(Cl)P(=O)(O)O` [Clodronate disodium] (20 µM), the growth turned out to be 1.09. With `CC(=O)N[C@@H](CCC(N)=O)C(=O)O` [Acetyl-L-glutamine] (20 µM) the figure was 1.12; with `CC(=O)N(CC(O)CO)c1c(I)c(C(=O)NCC(O)CO)c(I)c(C(=O)NCC(O)CO)c1I` (centres undefined) [Iohexol] (20 µM), 0.911. In the case of `Cc1cc2nc3c(=O)[nH]c(=O)nc-3n(C[C@H](O)[C@H](O)[C@H](O)CO)c2cc1C` [Riboflavine] (20 µM), the growth is 0.982. As for `CC(=O)CC(c1ccc([N+](=O)[O-])cc1)c1c(O)c2ccccc2oc1=O` (centres undefined) [Acenocoumarol] (20 µM), the growth was 0.886. With `O=C1CCc2ccc(OCCCCN3CCN(c4cccc(Cl)c4Cl)CC3)cc2N1` [Aripiprazole] (20 µM), the growth is 1.07. To `Nc1nc(/C(=C/CC(=O)O)C(=O)N[C@@H]2C(=O)N3C(C(=O)O)=CCS[C@H]23)cs1` [Ceftibuten] (20 µM) belongs 1.27; to `C=C(CC)C(=O)c1ccc(OCC(=O)O)c(Cl)c1Cl` [Ethacrynic acid] (20 µM), 1.19; to `C[C@H](N[C@@H](CCc1ccccc1)C(=O)O)C(=O)N1CCC[C@H]1C(=O)O` [Enalaprilat dihydrate] (20 µM), 1.16.

Consider `O=C1c2ccccc2S(=O)(=O)N1CCCCN1CCN(c2ncccn2)CC1` [Ipsapirone] (20 µM), for which the growth is 0.939. `Cn1c(=O)c2c(ncn2CC2OCCO2)n(C)c1=O` [Doxofylline] (20 µM): the growth was 1.18.

Source of the values: the supplement of paper PMC12494721.
